Results from PubChem BioAssay (EPA / NIEHS).
Active and inactive are the calls of the source. The calls were made as follows: active = hit-call score of the fitted dose curve at least 0.9, where 1 is the maximum; inactive = score below 0.9.

Target: Heat shock factor protein 1 (Homo sapiens) (UniProt Q00613)
Test: ATG_HSE_CIS: Attagene CIS-FACTORIAL HepG2 Assay for human Heat Shock Transcription Factor 1 (HSE) (AID 2282953)
Conditions: HepG2 HSE cis-reporter, Attagene RNA transcription; actives raise or lower the signal
Procedure, shortened: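 Endogenous transcription factor activity captured via cis-promoter reporter units transfected into HepG2; treatment lasted 24 h. Fluorescence intensity of reporter fragments analysed with bidirectional curve fitting, DMSO baseline.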

Chain of Heat shock factor protein 1 (Homo sapiens) (Q00613 whole entry, looked up): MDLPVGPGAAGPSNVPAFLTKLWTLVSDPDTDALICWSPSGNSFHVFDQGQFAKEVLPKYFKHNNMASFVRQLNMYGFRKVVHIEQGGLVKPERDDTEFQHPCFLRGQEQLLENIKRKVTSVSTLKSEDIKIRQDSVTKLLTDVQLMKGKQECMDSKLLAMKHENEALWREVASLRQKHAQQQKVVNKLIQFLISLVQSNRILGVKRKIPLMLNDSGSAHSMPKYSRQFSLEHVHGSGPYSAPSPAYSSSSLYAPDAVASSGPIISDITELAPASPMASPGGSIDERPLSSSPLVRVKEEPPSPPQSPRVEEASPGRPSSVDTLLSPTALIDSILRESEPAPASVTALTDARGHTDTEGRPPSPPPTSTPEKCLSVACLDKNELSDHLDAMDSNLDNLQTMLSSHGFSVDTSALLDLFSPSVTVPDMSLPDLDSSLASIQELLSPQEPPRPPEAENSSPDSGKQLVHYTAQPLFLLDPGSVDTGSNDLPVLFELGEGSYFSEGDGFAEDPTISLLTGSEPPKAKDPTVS

| SMILES | outcome | AC50 |
| --- | --- | --- |
| Nc1ccc(Cl)cc1 | inactive |  |
| CCOP(=S)(OCC)SCSCC | inactive |  |
| CCOP(=S)(S)OCC |  | 157 µM (active) |
| Cc1cc(C)c(C(=O)P(=O)(c2ccccc2)c2ccccc2)c(C)c1 |  | 62.5 µM (active) |
| CC(C)(C)OOC(C)(C)C | inactive |  |
| Oc1ccccc1Br | inactive |  |
| CCOc1ccc(C(C)(C)COCc2cccc(Oc3ccccc3)c2)cc1 | inactive |  |
| CC1=C(C(=O)Nc2ccccc2)S(=O)(=O)CCO1 | inactive |  |
| ClC(Cl)=C(c1ccc(Cl)cc1)c1ccccc1Cl |  | 41.7 µM (active) |
| CCCCC(CC)COC(=O)c1c(Br)c(Br)c(Br)c(Br)c1C(=O)OCC(CC)CCCC (configuration not stated) | inactive |  |
| Clc1ccc(Oc2ccccc2)cc1 | inactive |  |
| O=C(O)C1C(C(=O)O)C2(Cl)C(Cl)=C(Cl)C1(Cl)C2(Cl)Cl (configuration not stated) | inactive |  |
| CC(O)C#N (configuration not stated) | inactive |  |
| CC(C)Nc1ccc(Nc2ccccc2)cc1 |  | 49.6 µM (active) |
| OCC1CO1 (configuration not stated) | inactive |  |
| CCCCC(CC)COP(=O)(Oc1ccccc1)Oc1ccccc1 (configuration not stated) |  | 72 µM (active) |
| COP(N)(=S)OC | inactive |  |
| CCCCN(CCCC)N=O | inactive |  |
| CC(C)(C)N(NC(=O)c1ccc(Cl)cc1)C(=O)c1ccccc1 | inactive |  |
| O=P(Oc1ccccc1)(Oc1ccccc1)Oc1ccccc1 |  | 53.4 µM (active) |
| CCNc1nc(Cl)nc(NC(C)(C)C)n1 | inactive |  |
| O=NN1CCCC1 | inactive |  |
